# Assay results as given in PubChem BioAssay AID493194 (Broad Institute, 2011).
# Entries with a potency or affinity are not part of this list. Results filed as inconclusive are left out. A number with no mark means an inactive call.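 The calls were made as follows: active = a valid curve of falling signal whose half-effect concentration is at most ten times the top tested dose; inconclusive = flat curve at 30 to 70% inhibition, or poor fit; inactive = signal rise, flat within 30%, or potency beyond limit.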
# Molecular target: Scavenger receptor class B member 1 (Mus musculus) (UniProt Q61009)
# Assay: mouse SR-BI DiI-HDL uptake blockers – ldlA[mSR-BI] cells, fluorescence, cherry pick, dose response (AID 493194);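 also: CHO cells lacking LDL receptor and overexpressing mouse SR-BI; cellular uptake of fluorescently labeled HDL measured as cell fluorescence; 0% = median of neutral control wells and -100% = median of positive control wells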
# Conditions: CHO ldlA[mSR-BI] DiI-HDL uptake fluorescence, 3 h; series mostly up to 35 µM; activity change, negative = inhibition: at the top concentration
# Chain of Scavenger receptor class B member 1 (Mus musculus) (Q61009 whole entry, looked up): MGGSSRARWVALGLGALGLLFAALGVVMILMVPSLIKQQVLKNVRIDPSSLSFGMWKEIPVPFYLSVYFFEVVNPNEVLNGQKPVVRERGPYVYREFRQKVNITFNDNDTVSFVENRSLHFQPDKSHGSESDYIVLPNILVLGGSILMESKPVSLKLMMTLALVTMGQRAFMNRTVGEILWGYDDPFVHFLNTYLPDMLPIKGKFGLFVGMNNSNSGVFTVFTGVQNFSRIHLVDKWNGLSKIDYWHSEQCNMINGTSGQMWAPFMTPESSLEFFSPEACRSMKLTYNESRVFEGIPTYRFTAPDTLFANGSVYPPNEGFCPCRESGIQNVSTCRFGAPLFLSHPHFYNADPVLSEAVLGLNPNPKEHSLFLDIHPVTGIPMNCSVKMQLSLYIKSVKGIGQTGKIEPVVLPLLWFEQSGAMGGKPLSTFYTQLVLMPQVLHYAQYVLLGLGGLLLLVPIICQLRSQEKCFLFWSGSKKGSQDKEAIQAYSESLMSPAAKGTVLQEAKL
row,SMILES,"activity change, negative = inhibition [%]"
1,CCCCN(Cc1ccccc1)c1ncnc2nc[nH]c12,25.3
2,COC(=O)C1=CN(c2ccc(F)c(F)c2)C=C(C(=O)OC)C1c1ccc([N+](=O)[O-])cc1,-33.5
3,Cc1cccc(NC(=O)c2cc(-c3cc(C)cc(C)c3O)n[nH]2)c1,-31.4
4,CCC(C)c1ccccc1N1CC(C(=O)N2CCN(S(=O)(=O)c3ccccc3Br)CC2)CC1=O (stereo not drawn),-7.79
5,CN(C(=O)COn1nnc2ccc(S(=O)(=O)N3CCOCC3)cc21)c1ccccc1,-9.75
6,CC(C)C(=O)N1CCc2cc(-c3csc(N)n3)ccc21,-22.1
7,COc1ccc([C@H]2/C=C\CN(S(=O)(=O)c3cccc4cccnc34)[C@@H](C)C(=O)N2Cc2ccc(F)cc2)cc1,-5.57
8,COc1ccc(OC)c(CCNC(=O)c2ccc3c(c2)N(Cc2ccccc2)CCS3)c1,62.2
9,CCOc1ccc(NC(=O)CN2CCN(CC(=O)Nc3ccc(N(C)C)cc3)CC2)cc1,3.38
10,CC1CCCCC1NC(=O)C1CCN(C(=O)c2sccc2-n2cccc2)CC1 (stereo not drawn),6.93
11,CCC(C)NC(=O)Cn1cc(S(=O)(=O)N2CCN(c3ccccc3F)CC2)c2ccccc2c1=O (stereo not drawn),42.3
12,CCCC(=O)Nc1ccc(Cl)c(NC(=O)c2cccc(OC)c2)c1,-4.6
13,Cc1cc(C)cc(N2CN=C3SCC(=O)N3C2)c1,-9.5
14,Cc1ccc(/C=C/C(=O)Nc2sc3c(c2C#N)CCCC3)o1,-15
15,N#Cc1ccc(C(=O)N2CCC3CC2c2cc(-c4ccccc4)ccc23)cc1 (stereo not drawn),16.1
16,CC[C@@H](C)[C@H](NC(=O)Cc1c(C)c2cc3c(C)c(C)oc3c(C)c2oc1=O)C(=O)O,4.74
17,COc1ccc(CNC(=O)C(c2ccc(C)cc2)N(Cc2cccs2)C(=O)c2ccc3c(c2)OCCO3)cc1 (stereo not drawn),11
18,Cc1ccc(NC(=O)c2cc(S(=O)(=O)N3CCOCC3)c(Br)s2)cc1,-29.7
19,COc1ccc2c(c1)CC(C1(O)C(=O)N(C)c3ccccc31)C2=O (stereo not drawn),75.3

row,SMILES,"activity change, negative = inhibition [%]"
1,CCCc1cc(-c2[nH]ncc2-c2ccc(C(=O)OCC)o2)c(O)cc1O,46.8
2,CCc1cc(CNC(=O)C2CCC(=O)N(CCc3cccc(F)c3)C2)on1 (stereo not drawn),22.5
3,CCC(=O)Nc1ccc(Cl)c(NC(=O)c2cccc(OC)c2)c1,0.316
4,COc1ccc(CN2CCN(C(=O)c3ccc(S(=O)(=O)NCc4ccco4)cc3)CC2)cc1F,1.25
5,Cc1cc(C)cc(N(CCC#N)C(=O)COC(=O)CCc2c[nH]c3ccccc23)c1,-32.9
6,N#CCCN(C(=O)COC(=O)CCc1c[nH]c2ccccc12)c1ccc(F)cc1,-3
7,CC(=O)c1ccc(N2CCN(C(=O)c3cc(-c4cccnc4)nc4ccc(Br)cc34)CC2)cc1,3.24
8,CCCCCCC(=O)Nc1nc(C)c(-c2csc(Nc3ccc(Cl)cc3)n2)s1,8.24
9,O=C(O)CC(C(=O)Nc1cccc(C(F)(F)F)c1)C1CCCO1 (stereo not drawn),95.2
10,Cc1ccc(-c2cc(C(F)F)n3ncc(C(=O)N4CCN(c5cccc(C)c5C)CC4)c3n2)cc1,10.1
11,Fc1ccc(-c2cc(-c3cccs3)cc(-c3ccccc3)n2)cc1,37.5
12,CCOc1ccc(CCNC(=O)Cn2ncn3nc(-c4ccc(OC)cc4)cc3c2=O)cc1,-20
13,COc1ccc(N(CC(=O)NC2CCCC2)C(=O)Cn2nnc(-c3ccc(OC)c(OC)c3)n2)cc1,-9.87
14,O=C(NCN1C(=O)C2C3C=CC(C3)C2C1=O)OC1CCCCC1 (stereo not drawn),-27.3
15,CN(Cc1ccccc1N1CCCC1)C(=O)c1cc2cc(Cl)ccc2o1,-17
16,Cc1ccc(-c2cc(C(=O)Nc3sc4c(c3C(=O)NCc3ccco3)CCC4)[nH]n2)c(O)c1,46.6
17,CCOc1ccc(NC(=O)CN2CCN(CC(=O)Nc3ccc(Cl)c(C(F)(F)F)c3)CC2)cc1,82
18,CNc1nc(-c2ccc3c(c2)CCN3C(=O)CC(C)(C)C)c(C)s1,-8.51
19,CCCCn1nc2cc(C(=O)NC3CCCc4ccccc43)ccc2c1OCC (stereo not drawn),-28
